# Values without a mark were called inactive.
# What was measured:
# Assay in all cases: log2 ratio of Biotin-Ahx-Ub-VS probe labelling (fragment/DMSO); higher = less target engagement (more negative = stronger competition), active = hit call of the paper (q ≤ 0.05, log2 ratio ≤ -1)
# Conditions in all cases: compound concentration: 200 uM; treatment time: 3 h
# [1] = compound: CC(C)CN(C1CC1)C(=O)CCl
# In short: (§1)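 Values give the average log2 ratio of fragment to vehicle, assessed by unpaired t-test on global-median-normalised Spectronaut label-free quantities. Proteins needed ≥2 unique peptides. HEK293T lysate (495 µg per sample) was treated in triplicate with fragment at 200 µM or vehicle for 3 h and then with Biotin-Ahx-Ub-VS at 0.5 µM final for 1 h. Labelled DUBs were NeutrAvidin-enriched, digested and run by diaPASEF LC-MS/MS.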
# [2] = compound: CC(NC(=O)CCl)c1cccs1
# In short: as §1
# [3] = compound: CC1CCCCC1NC(=O)CCl
# In short: as §1
# [4] = compound: CC1CCCCN1C(=O)CCl
# In short: as §1
# [5] = compound: CC1CN(CC(C)O1)C(=O)CCl
# In short: as §1
# [6] = compound: CN(C1CCCCC1)C(=O)CCl
# In short: as §1
# [7] = compound: Cc1cc(NC(=O)CCl)no1
# In short: as §1
# [8] = compound: Cc1cccc(NC(=O)CCl)c1
# In short: as §1
# [9] = compound: Cc1nc(NC(=O)CCl)sc1C
# In short: as §1
# [10] = compound: Cc1nnc(NC(=O)CCl)s1
# In short: as §1
# [11] = compound: Cl.Cc1ncsc1CNC(=O)CCl
# In short: as §1
# [12] = compound: ClCC(=O)N1CCCCCCC1
# In short: as §1
# [13] = compound: ClCC(=O)NC1(CCCC1)C#N
# In short: as §1
# [14] = compound: ClCC(=O)NCC1CCC1
# In short: as §1
# [15] = compound: ClCC(=O)NCC1CCCO1
# In short: as §1
# [16] = compound: ClCC(=O)NCc1ccco1
# In short: as §1
# [17] = compound: ClCC(=O)Nc1cccc(Cl)c1
# In short: as §1
# [18] = compound: ClCC(=O)NC(C1CC1)C1CC1
# In short: as §1
# Chain of UniProt O00303 (O00303 whole entry): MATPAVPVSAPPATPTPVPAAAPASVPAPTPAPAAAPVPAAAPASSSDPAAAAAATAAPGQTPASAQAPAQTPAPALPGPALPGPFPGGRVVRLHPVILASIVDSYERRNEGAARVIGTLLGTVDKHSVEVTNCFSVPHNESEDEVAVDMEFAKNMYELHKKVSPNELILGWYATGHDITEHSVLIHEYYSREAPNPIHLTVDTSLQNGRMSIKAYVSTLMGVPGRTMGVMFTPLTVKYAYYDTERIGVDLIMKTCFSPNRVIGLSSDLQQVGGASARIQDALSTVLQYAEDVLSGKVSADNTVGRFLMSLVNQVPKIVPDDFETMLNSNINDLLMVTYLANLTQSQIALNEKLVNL
# Chain of UniProt Q53GS9 (Q53GS9 whole entry): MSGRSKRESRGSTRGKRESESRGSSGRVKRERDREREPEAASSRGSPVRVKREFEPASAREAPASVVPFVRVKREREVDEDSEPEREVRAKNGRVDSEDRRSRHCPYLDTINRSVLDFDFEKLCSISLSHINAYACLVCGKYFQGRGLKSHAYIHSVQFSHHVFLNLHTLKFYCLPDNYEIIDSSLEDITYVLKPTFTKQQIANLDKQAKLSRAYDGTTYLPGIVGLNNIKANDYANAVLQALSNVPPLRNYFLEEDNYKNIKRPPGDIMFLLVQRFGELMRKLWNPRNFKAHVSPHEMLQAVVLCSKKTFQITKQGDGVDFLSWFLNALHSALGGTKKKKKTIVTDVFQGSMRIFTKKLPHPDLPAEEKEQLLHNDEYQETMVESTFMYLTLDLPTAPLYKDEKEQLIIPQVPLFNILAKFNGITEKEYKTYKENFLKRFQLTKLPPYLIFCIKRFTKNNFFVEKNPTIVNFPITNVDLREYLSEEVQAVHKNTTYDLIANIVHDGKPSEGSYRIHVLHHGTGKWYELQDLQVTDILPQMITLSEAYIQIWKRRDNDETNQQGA
# Chain of UniProt Q5VVQ6 (Q5VVQ6 whole entry): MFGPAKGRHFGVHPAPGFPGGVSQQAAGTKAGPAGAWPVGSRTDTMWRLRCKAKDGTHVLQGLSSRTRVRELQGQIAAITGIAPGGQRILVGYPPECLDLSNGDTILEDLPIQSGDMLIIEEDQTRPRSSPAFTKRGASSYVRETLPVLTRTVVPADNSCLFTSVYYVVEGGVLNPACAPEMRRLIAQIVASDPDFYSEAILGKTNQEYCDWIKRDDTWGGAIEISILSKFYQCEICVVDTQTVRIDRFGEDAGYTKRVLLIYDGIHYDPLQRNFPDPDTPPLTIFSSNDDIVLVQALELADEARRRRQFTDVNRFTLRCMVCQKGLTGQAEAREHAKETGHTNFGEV
# Chain of UniProt Q93009 (Q93009 whole entry, looked up): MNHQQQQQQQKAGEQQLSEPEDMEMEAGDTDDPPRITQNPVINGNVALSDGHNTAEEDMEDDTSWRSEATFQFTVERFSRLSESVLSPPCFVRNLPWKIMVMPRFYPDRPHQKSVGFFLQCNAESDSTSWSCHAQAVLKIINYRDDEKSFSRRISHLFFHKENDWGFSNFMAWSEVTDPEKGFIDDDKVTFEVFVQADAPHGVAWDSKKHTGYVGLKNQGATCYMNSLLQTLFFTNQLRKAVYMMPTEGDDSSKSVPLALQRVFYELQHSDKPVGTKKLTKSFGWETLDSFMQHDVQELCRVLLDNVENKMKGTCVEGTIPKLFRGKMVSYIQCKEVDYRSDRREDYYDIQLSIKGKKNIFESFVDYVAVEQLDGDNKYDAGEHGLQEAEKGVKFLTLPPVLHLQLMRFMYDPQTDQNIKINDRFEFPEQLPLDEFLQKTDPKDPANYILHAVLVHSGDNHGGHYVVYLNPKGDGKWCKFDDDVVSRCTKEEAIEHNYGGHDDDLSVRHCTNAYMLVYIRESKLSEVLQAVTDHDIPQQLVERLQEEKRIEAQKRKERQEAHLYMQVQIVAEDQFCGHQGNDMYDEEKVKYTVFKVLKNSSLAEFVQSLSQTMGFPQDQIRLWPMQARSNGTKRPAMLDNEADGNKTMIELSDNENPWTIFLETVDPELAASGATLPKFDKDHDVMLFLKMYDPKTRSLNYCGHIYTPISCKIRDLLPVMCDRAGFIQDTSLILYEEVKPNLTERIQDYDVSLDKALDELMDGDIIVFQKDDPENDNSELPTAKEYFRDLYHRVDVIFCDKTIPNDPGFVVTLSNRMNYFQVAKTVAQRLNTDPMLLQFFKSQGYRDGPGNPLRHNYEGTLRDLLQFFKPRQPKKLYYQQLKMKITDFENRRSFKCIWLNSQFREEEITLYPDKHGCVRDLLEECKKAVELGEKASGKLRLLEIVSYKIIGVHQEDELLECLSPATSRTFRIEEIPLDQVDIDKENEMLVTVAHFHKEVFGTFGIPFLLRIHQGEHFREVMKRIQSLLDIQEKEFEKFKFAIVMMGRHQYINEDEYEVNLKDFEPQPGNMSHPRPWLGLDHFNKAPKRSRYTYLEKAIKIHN
# Chain of UniProt Q96FW1 (Q96FW1 whole entry): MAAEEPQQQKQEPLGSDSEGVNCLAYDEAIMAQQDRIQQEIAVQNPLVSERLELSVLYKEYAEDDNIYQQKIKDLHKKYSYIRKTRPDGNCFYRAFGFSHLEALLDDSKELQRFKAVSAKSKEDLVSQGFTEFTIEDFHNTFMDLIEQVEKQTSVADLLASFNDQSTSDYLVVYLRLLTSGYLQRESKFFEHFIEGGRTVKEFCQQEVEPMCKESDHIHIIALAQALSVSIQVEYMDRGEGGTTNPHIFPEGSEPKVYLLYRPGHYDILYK
# Chain of UniProt Q14694 (Q14694 whole entry): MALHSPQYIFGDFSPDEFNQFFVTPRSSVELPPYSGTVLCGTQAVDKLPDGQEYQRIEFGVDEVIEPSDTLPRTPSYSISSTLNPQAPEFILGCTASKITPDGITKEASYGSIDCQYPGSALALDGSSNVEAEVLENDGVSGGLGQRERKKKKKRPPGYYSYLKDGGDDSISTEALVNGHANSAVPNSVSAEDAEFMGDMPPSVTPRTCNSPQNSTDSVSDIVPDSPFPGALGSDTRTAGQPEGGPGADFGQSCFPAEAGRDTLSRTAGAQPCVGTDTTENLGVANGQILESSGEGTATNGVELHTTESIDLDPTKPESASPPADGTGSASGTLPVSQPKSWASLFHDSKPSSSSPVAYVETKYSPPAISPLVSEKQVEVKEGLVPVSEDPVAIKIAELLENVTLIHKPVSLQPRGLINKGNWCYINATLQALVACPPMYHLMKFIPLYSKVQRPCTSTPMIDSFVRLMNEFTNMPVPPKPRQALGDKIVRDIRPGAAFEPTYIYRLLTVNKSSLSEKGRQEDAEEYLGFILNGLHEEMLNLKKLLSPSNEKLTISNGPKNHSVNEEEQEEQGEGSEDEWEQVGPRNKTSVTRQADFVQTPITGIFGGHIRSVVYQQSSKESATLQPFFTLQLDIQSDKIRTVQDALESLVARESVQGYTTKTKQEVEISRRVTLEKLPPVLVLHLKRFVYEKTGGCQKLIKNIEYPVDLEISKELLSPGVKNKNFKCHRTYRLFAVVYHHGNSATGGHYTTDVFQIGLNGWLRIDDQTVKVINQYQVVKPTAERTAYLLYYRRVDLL
# Chain of UniProt Q8N6M0 (Q8N6M0 whole entry): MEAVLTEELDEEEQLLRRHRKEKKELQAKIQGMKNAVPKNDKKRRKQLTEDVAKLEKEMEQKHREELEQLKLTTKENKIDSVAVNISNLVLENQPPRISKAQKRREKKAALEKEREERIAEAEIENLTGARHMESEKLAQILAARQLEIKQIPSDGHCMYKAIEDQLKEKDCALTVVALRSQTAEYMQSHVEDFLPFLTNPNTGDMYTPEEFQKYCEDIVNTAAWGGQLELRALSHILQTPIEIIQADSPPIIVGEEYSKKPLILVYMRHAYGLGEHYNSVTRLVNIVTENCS
# Chain of UniProt P51665 (P51665 whole entry): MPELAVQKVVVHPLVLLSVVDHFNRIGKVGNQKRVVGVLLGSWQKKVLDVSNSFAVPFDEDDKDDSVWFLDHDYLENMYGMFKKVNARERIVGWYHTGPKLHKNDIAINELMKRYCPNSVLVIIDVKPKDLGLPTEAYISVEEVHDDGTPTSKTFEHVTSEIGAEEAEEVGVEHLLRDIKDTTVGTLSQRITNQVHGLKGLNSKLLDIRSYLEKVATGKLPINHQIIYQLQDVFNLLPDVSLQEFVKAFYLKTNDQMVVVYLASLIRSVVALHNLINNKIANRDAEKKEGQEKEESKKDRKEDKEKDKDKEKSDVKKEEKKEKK
# Chain of UniProt Q92560 (Q92560 whole entry): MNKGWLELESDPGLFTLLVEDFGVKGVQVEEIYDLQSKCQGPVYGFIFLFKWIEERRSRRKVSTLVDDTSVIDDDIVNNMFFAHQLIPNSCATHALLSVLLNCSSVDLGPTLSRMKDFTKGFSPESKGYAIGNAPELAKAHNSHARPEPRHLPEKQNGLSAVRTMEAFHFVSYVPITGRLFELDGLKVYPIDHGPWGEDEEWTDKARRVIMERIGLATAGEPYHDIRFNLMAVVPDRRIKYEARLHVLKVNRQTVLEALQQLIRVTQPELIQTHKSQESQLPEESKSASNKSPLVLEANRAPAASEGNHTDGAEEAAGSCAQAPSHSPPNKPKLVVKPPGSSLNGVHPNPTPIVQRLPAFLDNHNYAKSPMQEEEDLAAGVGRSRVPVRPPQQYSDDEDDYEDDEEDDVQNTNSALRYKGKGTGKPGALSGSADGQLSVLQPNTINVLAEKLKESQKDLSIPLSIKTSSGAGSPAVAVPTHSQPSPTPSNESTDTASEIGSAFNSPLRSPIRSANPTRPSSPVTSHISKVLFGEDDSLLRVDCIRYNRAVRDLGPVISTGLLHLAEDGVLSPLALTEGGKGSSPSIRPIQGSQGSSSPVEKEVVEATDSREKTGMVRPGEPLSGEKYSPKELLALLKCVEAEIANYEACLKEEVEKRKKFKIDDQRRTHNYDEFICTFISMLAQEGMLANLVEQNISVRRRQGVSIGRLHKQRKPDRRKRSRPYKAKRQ
Target,log2 ratio of Biotin-Ahx-Ub-VS probe labelling [1],log2 ratio of Biotin-Ahx-Ub-VS probe labelling [2],log2 ratio of Biotin-Ahx-Ub-VS probe labelling [3],log2 ratio of Biotin-Ahx-Ub-VS probe labelling [4],log2 ratio of Biotin-Ahx-Ub-VS probe labelling [5],log2 ratio of Biotin-Ahx-Ub-VS probe labelling [6],log2 ratio of Biotin-Ahx-Ub-VS probe labelling [7],log2 ratio of Biotin-Ahx-Ub-VS probe labelling [8],log2 ratio of Biotin-Ahx-Ub-VS probe labelling [9],log2 ratio of Biotin-Ahx-Ub-VS probe labelling [10],log2 ratio of Biotin-Ahx-Ub-VS probe labelling [11],log2 ratio of Biotin-Ahx-Ub-VS probe labelling [12],log2 ratio of Biotin-Ahx-Ub-VS probe labelling [13],log2 ratio of Biotin-Ahx-Ub-VS probe labelling [14],log2 ratio of Biotin-Ahx-Ub-VS probe labelling [15],log2 ratio of Biotin-Ahx-Ub-VS probe labelling [16],log2 ratio of Biotin-Ahx-Ub-VS probe labelling [17],log2 ratio of Biotin-Ahx-Ub-VS probe labelling [18]
USP5 (UniProt P45974),0.195,0.3,-0.0515,-0.178,0.00747,0.487,-0.18,-0.356,0.0301,-0.648,-0.209,0.18,-0.00567,-0.0477,0.0345,0.0924,-0.784,
USP39 (UniProt Q53GS9),-0.169,-0.144,-0.231,-0.11,-0.122,0.248,-0.329,-0.224,0.121,-0.07,0.28,0.0652,-0.079,-0.0869,-0.101,-0.0526,0.19,
USP36 (UniProt Q9P275),-0.165,0.124,-0.354,-0.058,-0.116,-0.0255,-0.0892,-0.141,-0.166,-0.233,0.171,-0.19,-0.191,-0.134,-0.189,-0.185,-0.132,
EIF3F (UniProt O00303),-0.0929,-0.197,-0.16,-0.0889,-0.424,-0.158,-0.0386,-0.0785,0.0404,-0.0892,-0.495,-0.124,-0.132,-0.235,0.0109,0.0785,-0.0247,
UniProt O00507,0.374,0.0497,-0.0879,-0.429,-0.148,0.12,0.023,0.0709,0.409,-0.563,-0.51,0.333,0.0321,0.0835,0.383,-0.338,-0.568,
USP24 (UniProt Q9UPU5),-0.191,-0.0286,-0.426,-0.579,-0.301,-0.575,-0.201,-0.537,-0.319,-0.639,-0.322,-0.475,-0.116,0.00205,0.122,-0.238,-1.4 (active),
BAP1 (UniProt Q92560),0.0148,-2.33 (active),-1.53 (active),-0.422,-0.661,-0.252,-2.59 (active),-1.83 (active),-1.05 (active),-1.34 (active),-2.85 (active),-0.0644,-3.06 (active),-1.81 (active),-0.549,-1.81 (active),-2.97 (active),
ALG13 (UniProt Q9NP73),0.0397,-0.0404,-1.07,0.242,0.125,-0.757,-0.0979,0.249,0.182,-0.152,-0.305,-0.0228,0.017,0.00528,0.149,-0.6,0.292,
USP10 (UniProt Q14694),-0.156,-0.0602,-0.0935,-0.0758,-0.166,-0.0336,-0.0298,-0.165,-0.0878,-0.256,-0.128,-0.22,0.0316,-0.0499,-0.115,-0.0176,-0.249,-0.045
UniProt Q9UGI0,0.11,-0.241,-0.605,-1.13 (active),-0.702,-0.423,-0.555,-0.519,-0.47,-0.661,-0.315,0.214,-0.804,-0.704,0.145,-0.705,-1.16 (active),
UCHL3 (UniProt P15374),0.39,0.116,0.0229,0.0176,0.122,-0.0569,-0.129,-0.345,0.56,0.214,0.504,0.341,-0.0242,0.0333,0.275,0.103,-0.827,
USP7 (UniProt Q93009),-0.278,-0.0253,-0.0899,-0.604,-0.322,-0.42,-0.32,-0.48,-0.237,-0.376,0.00818,-0.609,-0.186,-0.0702,-0.207,-0.0794,-0.98,-0.307
OTUB1 (UniProt Q96FW1),-0.0296,0.137,-0.0525,-0.264,-0.26,0.0388,0.388,0.123,0.281,0.165,-0.174,0.116,-0.247,-0.422,0.252,-0.0321,-0.286,0.0718
PSMD7 (UniProt P51665),-0.0028,-0.0716,0.132,-0.25,-0.394,-0.133,-0.0871,-0.0249,0.0653,-0.0837,-0.291,-0.184,-0.279,-0.286,0.0364,-0.47,-0.124,-0.0309
OTUD6B (UniProt Q8N6M0),0.0114,-0.285,0.0184,-0.269,-0.538,-0.0327,-0.167,-0.274,-0.338,-0.283,-0.0694,-0.286,-0.29,-0.356,0.00691,-0.225,-1.19 (active),-0.29
UniProt P51784,-0.051,0.138,0.0474,-0.248,-0.0132,0.0405,-0.202,-0.227,0.0778,-0.209,0.0993,-0.126,-0.072,-0.102,0.104,-0.104,-0.628,-0.304
OTUD5 (UniProt Q96G74),-0.09,0.0244,-0.556,-0.67,-0.615,-0.0917,-0.331,-0.13,-0.315,-0.685,-0.104,-0.27,-0.519,-0.238,-0.0992,-0.442,-0.995,
YOD1 (UniProt Q5VVQ6),0.253,0.0444,0.0365,-0.412,-0.152,0.18,-0.323,-0.308,0.241,-0.155,-0.266,0.106,0.0345,0.0106,0.189,0.0867,-0.836,-0.0299
